Experimental data: PubChem BioAssay AID485349 (National Center for Advancing Translational Sciences (NCATS), 2010)
In all, about 320,000 compounds went through this assay and about 620 (0.19%) were called active. A call without a number means that no potency is given here. The sample holds actives, similar compounds and a random draw of the others, so the mix is not that of the screen. Calls follow the shape of the dose curve; as a rule, active = well fitted activation curve with a large enough effect; inconclusive = small, poorly fitted or top-dose-only effect; inactive = no such curve, though single readings can be large or run the other way.

Assay: qHTS Assay for Identifying a Potential Treatment of Ataxia-Telangiectasia; also: nearly all actives have a fitted effect of over 45% in size
Settings: F2112 A-T fibroblasts, KAP-1 phosphorylation AlphaLISA, neocarzinostatin DNA damage 30 min before lysis; series mostly up to 57.5 µM
How it was run: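 ATM-like activity read as KAP-1 phosphorylation via AlphaLISA donor/acceptor antibody pairs after lysis and 6 hr at 25C. Cells were ATM-null patient fibroblasts (F2112, hTERT), dosed 60 min, then exposed to the DSB inducer NCS for 30 min.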
Potency is read from the fitted curve at half-maximal effect.

Q: With `CCOC(=O)C1=CN(Cc2ccc(Br)cc2)S(=O)(=O)NC1C` (stereo not given) as the molecule, how does the Potency read?
A: The Potency was “inactive”.

Q: For `Cc1ccc(S(=O)(=O)N2CCN(C)CC2)cc1C(=O)NC1CCCCC1`, which Potency is on record?
A: The Potency was “inactive”.

Q: For `O=C(O)c1[nH]c2ccccc2c1C(c1cccc(O)c1)c1c(C(=O)O)[nH]c2ccccc12`, which Potency is on record?
A: The Potency was “inactive”.

Q: For `CCN(C(=O)COC(=O)c1c(C)nn(-c2ccccc2)c1Cl)c1c(N)n(Cc2ccccc2)c(=O)[nH]c1=O`, which Potency is on record?
A: The Potency was “inactive”.

Q: For `COc1ccc(-c2nc(CCNC(=O)c3ccc(Br)o3)cs2)cc1`, which Potency is on record?
A: The Potency was “inactive”.

Q: Which Potency does the source give for `CCOC(=O)N1CCC(Nc2c(NCCN3CCN(c4cccc(Cl)c4)CC3)c(=O)c2=O)CC1` here?
A: The Potency was “inactive”.

Q: Which Potency does the source give for `COc1ccc(C(C)NC(=S)NC2CCCCC2)cc1OC` (stereo not given) here?
A: The Potency was “inactive”.

Q: Which Potency does the source give for `COCCn1c(C)cc(C(=O)COC(=O)/C=C/c2cccc(OC)c2)c1C` here?
A: Its Potency is “inactive”.

Q: Which Potency does the source give for `O=C(OCCN=C1NS(=O)(=O)c2ccccc21)c1cccc([N+](=O)[O-])c1` here?
A: The Potency was “inactive”.

Q: Which Potency does the source give for `O=C(Nc1ccccc1N1CCN(C(=O)c2ccccc2)CC1)c1ccco1` here?
A: Its Potency is “inactive”.

Q: Which Potency does the source give for `CCOC(=O)N1CCC(Nc2c(NCCCN3CCN(CC)CC3)c(=O)c2=O)CC1` here?
A: The Potency was “inactive”.

Q: With `O=C(NCC1CCCO1)/C(=C\c1ccco1)NC(=O)c1ccccc1` (stereo not given) as the molecule, how does the Potency read?
A: The Potency was “inactive”.

Q: Which Potency does the source give for `C/C=C\C=C\C(=O)N1CC2(CC(c3cccc(NC(=O)/C(C)=C\C)c3)=NO2)C[C@H]1C(N)=O` (stereo not given in full) here?
A: The Potency was 25.1 µM (active).

Q: For `COc1ccc(N(CC(=O)Nc2ccc(C)cc2C)S(=O)(=O)c2ccccc2[N+](=O)[O-])c(OC)c1`, which activation is on record?
A: Its activation is 2.47% [at 11.5 µM] (inactive).

Q: For `N=c1ccn(CC(=O)NC(N)=O)c2ccccc12`, which Potency is on record?
A: Its Potency is “inactive”.

Q: Which Potency does the source give for `Cc1cccc(-n2c(SCC(=O)Nc3cccc(S(=O)(=O)NC4=NCCCCC4)c3)nc3ccccc3c2=O)c1C` here?
A: Its Potency is “inactive”.

Q: For `O=S(=O)(NCCc1csc(-c2ccccc2)n1)c1cccnc1`, which Potency is on record?
A: The Potency was “inactive”.

Q: For `COC(=O)c1ccc(C2C(Oc3ccccc3C)C(=O)N2CCc2ccc(OC)c(OC)c2)cc1` (stereo not given), which Potency is on record?
A: The Potency was “inactive”.

Q: With `Cc1cccc(CN2CCN(Cc3cnn(-c4ccccc4F)c3)CC2CCO)n1` (stereo not given) as the molecule, how does the Potency read?
A: The Potency was “inactive”.

Q: For `C[C@@H]1CN([C@@H](C)CO)C(=O)c2cc(NC(=O)C3CC3)ccc2O[C@H]1CN(C)C`, which Potency is on record?
A: The Potency was “inactive”.

Q: For `Fc1ccc(CNCc2ccc(Br)cc2)cc1`, which Potency is on record?
A: The Potency was “inactive”.

Q: Which Potency does the source give for `O=S(=O)(NC1CCN(S(=O)(=O)c2ccc3c(c2)OCCO3)CC1)c1c(F)cccc1F` here?
A: The Potency was “inactive”.

Q: Which Potency does the source give for `Cc1ccc(CNC(=O)Cc2cn(C)c3ccccc23)cc1` here?
A: The Potency was “inactive”.

Q: With `CCCCNC(=O)C(C)N(CCN(C)C)C(=O)CCCCCN1C(=O)NC(c2ccc(Cl)cc2)C(C(=O)OCc2ccccc2)=C1C` (stereo not given) as the molecule, how does the Potency read?
A: Its Potency is “inactive”.

Q: For `O=C(NCC1CCCO1)c1ccc(S(=O)(=O)Nc2ccc(F)cc2)cc1` (stereo not given), which Potency is on record?
A: Its Potency is “inactive”.

Q: With `Cc1ccc(C(=O)N/C(=C\c2ccco2)C(=O)NC2CCS(=O)(=O)C2)cc1` (stereo not given) as the molecule, how does the Potency read?
A: The Potency was 10 µM (active).

Q: With `O=C(Nc1ccccc1)N1CCC(C(=O)N2CCN(Cc3ccccc3)CC2)CC1` as the molecule, how does the Potency read?
A: Its Potency is “inactive”.

Q: For `COc1ccc2[nH]c3c(c2c1)CCN1C(=O)C(CC(=O)NCCc2ccccn2)C[C@H](C(=O)N2CCOCC2)[C@@]31C` (stereo not given in full), which Potency is on record?
A: Its Potency is “inactive”.

Q: With `O=c1o[nH]c(-c2ccccc2)c1N=Nc1c(F)cccc1Cl` as the molecule, how does the Potency read?
A: The Potency was “inactive”.

Q: With `CCCCCCCCCCCCN1C(=O)CSC1c1cccnc1` (stereo not given) as the molecule, how does the Potency read?
A: Its Potency is “inactive”.

Q: For `O=P(O)(CN1CCCCC1)CN1CCCCC1`, which Potency is on record?
A: The Potency was “inactive”.

Q: Which Potency does the source give for `O=C1CCCN1C(=O)COc1ccc([N+](=O)[O-])cc1` here?
A: The Potency was “inactive”.

Q: For `O=C(Nc1cccc2c1N(C(=O)c1ccco1)CCC2)c1ccco1`, which Potency is on record?
A: Its Potency is 35.5 µM (active).

Q: With `CC/C=C/C(=O)N1CC2(CC(c3cccc(NC(=O)CC)c3)=NO2)C[C@H]1C(N)=O` (stereo not given in full) as the molecule, how does the Potency read?
A: Its Potency is “inactive”.

Q: Which Potency does the source give for `O=C(NCc1ccco1)/C(=C/c1ccco1)NC(=O)c1ccccc1` here?
A: The Potency was “inactive”.

Q: For `CC(C)Cc1ccc(S(=O)(=O)N2CCN(C(=O)c3ccco3)CC2)cc1`, which Potency is on record?
A: Its Potency is “inactive”.

Q: Which activation does the source give for `O=C(NCCC(=O)N1O[C@@H]2C=C[C@H]1C2)OCC1c2ccccc2-c2ccccc21` here?
A: Its activation is -1.69% [at 11.5 µM] (inactive).

Q: For `CCOC(=O)N1CCC(Nc2c(NCCCN3CCN(c4ccc(OC)cc4)CC3)c(=O)c2=O)CC1`, which Potency is on record?
A: The Potency was 11.2 µM (active).

Q: Which Potency does the source give for `CC1CCCN(C(=O)c2ccc3c(c2)C(=O)N(CCC2=CCCCC2)C3=O)C1` (stereo not given) here?
A: Its Potency is “inactive”.

Q: For `C/C=C(/C)C(=O)Nc1cccc(C2=NOC3(C2)C[C@@H](C(N)=O)N(C(=O)C2(C)CC2)C3)c1` (stereo not given in full), which Potency is on record?
A: Its Potency is “inactive”.

Q: Which Potency does the source give for `CCN(CC)P(=O)(Nc1ccc(SC(F)F)cc1)c1ccc(N(C)C)cc1NC(=O)c1ccco1` (stereo not given) here?
A: The Potency was “inactive”.

Q: Which Potency does the source give for `O=C(NCCc1csc(-c2ccccc2)n1)c1ccccc1F` here?
A: Its Potency is 22.4 µM (active).

Q: With `CC[C@]12c3[nH]c4ccc(Cl)cc4c3CCN1C(=O)[C@@H](CC(=O)NCCN1CCOCC1)C[C@@H]2C(=O)N1CCN(C(=O)C2CC2)CC1` as the molecule, how does the Potency read?
A: The Potency was “inactive”.

Q: Which Potency does the source give for `CC(=O)C1=C(O)C(=O)N(c2ccc(S(N)(=O)=O)cc2)C1c1ccccc1F` (stereo not given) here?
A: Its Potency is “inactive”.

Q: Which Potency does the source give for `O=C(Nc1ccccc1C(=O)N1CCCCC1)c1ccco1` here?
A: The Potency was “inactive”.
